Values joined by “and” are separate entries in the source; they are usually repeats but may differ in a detail not shown here. Equal entries are not always repeated. The source holds several records for some structures; these can differ, active in one and inactive in another. Active and inactive are the calls of the source. The calls were made as follows: active = hit-call score of the fitted dose curve at least 0.9, where 1 is the maximum; inactive = score below 0.9.
Experiments:
[1] = APR_HepG2_CellLoss_72hr: Apredica 72-hour HepG2 Assay for Cell Loss (AID 2282915); settings: high-content imaging
Method in brief: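 HepG2 cells exposed 72 h to compound at 0.39–200 uM (10 concentrations, duplicate) in 0.5% DMSO. Fixed with 3.7% formaldehyde and Hoechst 33342-stained. Imaged at 20x; nuclear count gives cell number, fitted bidirectionally versus DMSO.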

[2] = APR_HepG2_P-H2AX_72hr: Apredica 72-hour HepG2 Assay for H2AX Phosphorylation (AID 2282916); settings: imaging, actives raise or lower the signal;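 also: phospho-histone H2A.x immunostain intensity per cell marking DNA damage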
Method in brief: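 HepG2 cells treated 72 h at 0.39–200 uM, 0.5% DMSO final, duplicates. Formaldehyde-fixed, Triton-permeabilised, immunostained for phospho-H2A.x with Hoechst; fluorescence imaged at 20x, bidirectional fit versus DMSO.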

[3] = APR_HepG2_MitoMembPot_72hr: Apredica 72-hour HepG2 Assay for Mitochondrial Membrane Potential (AID 2282917); settings: imaging, actives raise or lower the signal
Method in brief: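 HepG2 cells dosed 72 hr with compound at 0.39–200 uM in duplicate, 0.5% v/v DMSO final. Mitochondria stained with 250 nM MitoTracker Red CMXRos for 30 min before formaldehyde fixation, imaged by high-content fluorescence; bidirectional fit versus DMSO.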

[4] = APR_HepG2_MitoticArrest_72hr: Apredica 72-hour HepG2 Assay for Mitotic Arrest (AID 2282918); settings: high-content imaging, actives raise or lower the signal
Method in brief: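 Mitotic arrest in HepG2 is scored from phospho-histone H3 staining after 72 hr dosing across 0.39–200 uM, with DMSO at 0.5% v/v. Nuclei are identified by Hoechst 33342 and fluorescence intensity is quantified per cell.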

[5] = APR_HepG2_MicrotubuleCSK_72hr: Apredica 72-hour HepG2 Assay for Microtubule CSK Stabilty (AID 2282919); settings: HepG2 microtubule cytoskeleton, high-content imaging, actives raise or lower the signal
Method in brief: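 HepG2 cells were exposed 72 hr to compound at 0.39–200 uM in duplicate (0.5% DMSO final), then fixed and permeabilized. Alpha-tubulin immunofluorescence was imaged by high-content microscopy, with bidirectional fitting against DMSO and taxol as positive control.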

[6] = APR_HepG2_P-H2AX_24hr: Apredica 24-hour HepG2 Assay for H2AX Phosphorylation (AID 2282920); settings: high-content imaging, actives raise or lower the signal
Method in brief: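 Signal comes from a FITC-labeled secondary detecting phospho-histone H2A.x in fixed HepG2 cells, quantified by automated imaging at 20x. Dosing ran 24 hr across 0.39–200 uM with 0.5% v/v DMSO.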

[7] = APR_HepG2_StressKinase_72hr: Apredica 72-hour HepG2 Assay for Stress Kinase (AID 2282921); settings: HepG2 stress kinase (phospho-c-Jun) imaging, actives raise or lower the signal
Method in brief: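 HepG2 cells treated 72 hr with 0.39–200 uM compound, 0.5% v/v DMSO, duplicate wells. After formaldehyde fixation and Triton permeabilization, stained with anti-phospho-c-Jun (1:500) and Cy3 secondary, imaged at 20x. Fitted in both directions against DMSO.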

[8] = APR_HepG2_StressKinase_24hr: Apredica 24-hour HepG2 Assay for Stress Kinase (AID 2282922); settings: HepG2 stress kinase (phospho-c-Jun) imaging, actives raise or lower the signal
Method in brief: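 HepG2 cells exposed 24 h to 0.39–200 uM compound in duplicate (0.5% v/v DMSO final). Cells fixed in 3.7% formaldehyde, permeabilized and immunostained for phospho-c-Jun; read by high-content fluorescence imaging, fitted bidirectionally against DMSO.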

[9] = APR_HepG2_p53Act_72hr: Apredica 72-hour HepG2 Assay for p53 Activation (AID 2282923); settings: high-content imaging, actives raise or lower the signal;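 also: average cellular p53 protein immunofluorescence intensity in HepG2 cells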
Method in brief: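 HepG2 cells exposed 72 h to 0.39–200 uM in 0.5% DMSO, duplicates. Fixed, permeabilized cells immunostained for p53 (Cy5) with Hoechst; imaged at 20x, fluorescence analyzed bidirectionally against DMSO.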

[10] = APR_HepG2_MitoMass_72hr: Apredica 72-hour HepG2 Assay for Mitochondrial Mass (AID 2282924); settings: high-content imaging, actives raise or lower the signal;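 also: MitoTracker Red CMXRos stain intensity per cell imaged as mitochondrial mass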
Method in brief: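 HepG2 cells dosed 72 hr at 0.39–200 uM (0.5% DMSO), in duplicate. MitoTracker Red CMXRos 250 nM loaded 30 min before formaldehyde fixation; high-content fluorescence imaging, bidirectional fit versus DMSO.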

[11] = ATG_CRE_CIS: Attagene CIS-FACTORIAL HepG2 Assay for human cAMP Responsive Element (CRE) binding protein 3 (AID 2282926); settings: HepG2 CRE cis-reporter, Attagene multiplexed mRNA; actives raise or lower the signal
Method in brief: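 We dosed HepG2 cells bearing multiple cis-promoter reporter units for 24 h and measured reporter mRNA by RT-PCR with capillary electrophoresis detection. Bidirectional concentration-response fitting used DMSO as negative control.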

[12] = molecular target: CCAAT/enhancer-binding protein beta (Homo sapiens) (UniProt P17676); test: ATG_C_EBP_CIS: Attagene CIS-FACTORIAL HepG2 Assay for human CCAAT/Enhancer Binding Protein (C/EBP) beta (AID 2282927); settings: HepG2 Attagene cis-factorial transcription factor reporter; actives raise or lower the signal
Sequence of CCAAT/enhancer-binding protein beta (Homo sapiens) (P17676 whole entry, looked up): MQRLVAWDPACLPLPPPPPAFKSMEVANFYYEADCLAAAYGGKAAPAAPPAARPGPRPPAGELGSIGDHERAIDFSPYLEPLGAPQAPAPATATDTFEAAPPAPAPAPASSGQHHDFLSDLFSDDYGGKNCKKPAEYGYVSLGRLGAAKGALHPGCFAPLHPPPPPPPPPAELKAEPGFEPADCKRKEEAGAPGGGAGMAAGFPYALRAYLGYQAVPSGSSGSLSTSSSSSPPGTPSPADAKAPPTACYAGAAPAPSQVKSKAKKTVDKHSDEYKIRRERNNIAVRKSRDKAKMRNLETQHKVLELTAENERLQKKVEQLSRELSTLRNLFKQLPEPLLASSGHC
Method in brief: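 HepG2 transiently transfected with multiplexed reporter units under cis-regulatory promoters reporting endogenous C/EBPb activity. After 24 h exposure, reporter mRNA assayed by RT-PCR, fluorescent labelling, HpaI digestion and capillary electrophoresis; bidirectional fitting versus DMSO.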

[13] = ATG_DR4_LXR_CIS: Attagene CIS-FACTORIAL HepG2 Assay for human Liver X Receptor (LXR), DR4 submotif (AID 2282929); settings: HepG2 Attagene DR4 cis-reporter, mRNA transcription; actives raise or lower the signal
Method in brief: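 The endpoint is DR4-element-driven reporter transcripts after 24 h chemical exposure of transfected HepG2 cells. These were measured via RT-PCR and capillary electrophoresis, and gain or loss of signal was fitted relative to DMSO controls.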

[14] = molecular target: Aryl hydrocarbon receptor (Homo sapiens) (UniProt P35869); test: ATG_Ahr_CIS: Attagene CIS-FACTORIAL HepG2 Assay for human Aryl Hydrocarbon Receptor (Ahr) (AID 2282930); settings: HepG2 AhR cis-factorial reporter transcription; actives raise or lower the signal
Sequence of Aryl hydrocarbon receptor (Homo sapiens) (P35869 whole entry, looked up): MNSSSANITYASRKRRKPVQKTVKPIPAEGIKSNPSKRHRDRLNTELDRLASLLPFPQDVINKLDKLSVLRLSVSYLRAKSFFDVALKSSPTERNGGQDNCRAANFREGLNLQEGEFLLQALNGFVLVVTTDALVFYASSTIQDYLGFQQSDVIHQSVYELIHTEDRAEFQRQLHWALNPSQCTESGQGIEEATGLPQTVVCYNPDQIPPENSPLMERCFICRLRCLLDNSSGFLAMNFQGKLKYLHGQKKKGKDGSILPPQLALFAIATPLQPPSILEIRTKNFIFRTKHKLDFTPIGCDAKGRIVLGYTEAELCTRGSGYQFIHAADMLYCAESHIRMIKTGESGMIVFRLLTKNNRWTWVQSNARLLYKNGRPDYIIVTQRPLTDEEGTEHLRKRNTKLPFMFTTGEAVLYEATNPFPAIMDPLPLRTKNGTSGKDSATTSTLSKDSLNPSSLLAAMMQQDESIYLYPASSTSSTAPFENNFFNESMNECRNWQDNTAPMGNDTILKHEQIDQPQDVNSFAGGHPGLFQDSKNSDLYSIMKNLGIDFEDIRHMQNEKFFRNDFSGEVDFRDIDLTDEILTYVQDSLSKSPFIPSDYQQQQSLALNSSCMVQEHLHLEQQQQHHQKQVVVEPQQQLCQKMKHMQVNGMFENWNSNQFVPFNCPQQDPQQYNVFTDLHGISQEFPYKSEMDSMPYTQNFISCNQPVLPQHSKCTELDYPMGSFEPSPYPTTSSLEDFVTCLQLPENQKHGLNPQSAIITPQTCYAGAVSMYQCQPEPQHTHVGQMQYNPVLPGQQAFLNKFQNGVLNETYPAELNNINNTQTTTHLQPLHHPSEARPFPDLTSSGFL
Method in brief: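 HepG2 cells transiently transfected with cis-element-driven multiplexed reporter units; endogenous AhR activity read as reporter mRNA 24 h after dosing, via RT-PCR, 6-FAM labelling, HpaI digestion and capillary electrophoresis. Bidirectional fit relative to DMSO.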

[15] = ATG_AP_1_CIS: Attagene CIS-FACTORIAL HepG2 Assay for human Activator Protein 1 (AP-1) (AID 2282931); settings: HepG2 Attagene cis-factorial AP-1 reporter mRNA; actives raise or lower the signal
Method in brief: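 Readout is reporter transcript level from endogenous transcription factor activity, quantified by RT-PCR with fluorescent primer extension and capillary electrophoresis. Transiently transfected HepG2 cells, 24 h exposure. Curves fitted both directions versus DMSO.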

[16] = ATG_AP_2_CIS: Attagene CIS-FACTORIAL HepG2 Assay for human Activator Protein 2 (AP-2) (AID 2282932); settings: HepG2 AP-2 cis-reporter, Attagene transcription factor profiling; actives raise or lower the signal
Method in brief: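 HepG2 cells transiently transfected with cis-element reporter units and exposed for 24 h. Reporter mRNA measured by RT-PCR, FAM labelling, HpaI digestion and capillary electrophoresis. Changes in either direction fitted relative to DMSO.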

[17] = ATG_BRE_CIS: Attagene CIS-FACTORIAL HepG2 Assay for human Bone Morphogenetic Protein (BMP) Response Element (BRE) (AID 2282933); settings: HepG2 BMP response element reporter, Attagene transcription factor profiling; actives raise or lower the signal
Method in brief: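 Gain- or loss-of-signal was derived by bidirectional fitting against DMSO controls. The signal came from reporter mRNA, measured by RT-PCR and capillary electrophoresis, in HepG2 cells transiently carrying multiple reporter units and dosed for 24 h.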

[18] = molecular target: Retinoic acid receptor alpha (Homo sapiens) (UniProt P10276); test: ATG_DR5_RAR_CIS: Attagene CIS-FACTORIAL HepG2 Assay for human Retinoic Acid Receptor Alpha (RARE), DR5 submotif (AID 2282934); settings: HepG2 Attagene cis-factorial RARE DR5 reporter, mRNA; actives raise or lower the signal;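 as to AC50: reporter responds to endogenous RAR alpha beta and gamma in HepG2 not RARA alone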
Sequence of Retinoic acid receptor alpha (Homo sapiens) (P10276 whole entry, looked up): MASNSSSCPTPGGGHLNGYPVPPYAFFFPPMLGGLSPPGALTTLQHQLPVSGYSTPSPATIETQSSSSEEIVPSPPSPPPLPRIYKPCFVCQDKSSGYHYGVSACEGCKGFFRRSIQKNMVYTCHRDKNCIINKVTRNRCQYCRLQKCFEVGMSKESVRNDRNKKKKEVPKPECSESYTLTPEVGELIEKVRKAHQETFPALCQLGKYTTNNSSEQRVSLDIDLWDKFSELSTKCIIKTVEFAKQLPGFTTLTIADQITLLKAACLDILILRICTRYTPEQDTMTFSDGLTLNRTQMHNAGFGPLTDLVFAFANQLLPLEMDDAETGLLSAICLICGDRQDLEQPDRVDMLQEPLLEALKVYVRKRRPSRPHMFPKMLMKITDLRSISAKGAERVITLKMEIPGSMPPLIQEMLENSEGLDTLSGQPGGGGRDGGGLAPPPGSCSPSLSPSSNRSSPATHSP
Method in brief: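 HepG2 cells transiently transfected with multiplexed reporter units; DR5 cis-element drives reporter through endogenous transcription factors. After 24 h dosing, reporter mRNA quantified by RT-PCR, fluorescent labeling, HpaI digestion and capillary electrophoresis; bidirectional fitting versus DMSO.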

[19] = APR_HepG2_NuclearSize_72hr: Apredica 72-hour HepG2 Assay for Nuclear Size (AID 2282925); settings: high-content imaging, actives raise or lower the signal
Method in brief: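 HepG2 cells dosed 72 h at 0.39–200 uM (10 concentrations, duplicate) in 0.5% v/v DMSO final. Fixed, Hoechst 33342-stained nuclei imaged; nuclear diameter measured by automated image analysis. Bidirectional fit versus DMSO.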

[20] = ATG_CMV_CIS: Attagene CIS-FACTORIAL HepG2 Assay for human CMV (Internal Marker) (AID 2282928); settings: HepG2 CMV promoter reporter, transcription factor profiling; actives raise or lower the signal;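 also: endpoint acts as a background internal control marker rather than a target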
Method in brief: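 HepG2 cells transiently transfected with multiple cis-regulated reporter units; 24 h compound exposure. Reporter mRNA quantified by RT-PCR, 6-FAM primer-extension labeling, HpaI digestion and capillary electrophoresis; bidirectional fitting against DMSO baseline.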

Measured: AC50

CCc1nn(C2CCCCC2)c2cc(C3(C#N)CCC(C(=O)O)CC3)ccc12 (stereo unspecified)
active: [1] 33.3 µM | [2] 84 µM | [4] 80.7 µM | [9] 97.7 µM | [13] 129 µM | [18] 941 nM
not listed: [19] | [20]
inactive: all other assays above

CCCOc1sc(C(=O)N2CCC(c3cc(CN)ccc3F)CC2)c(C)c1Br
inactive: [3] | [8] | [11] | [12] | [13] | [14] | [16] | [17] | [18]
active: [1] 7.86 µM | [2] 22.7 µM | [4] 5.79 µM | [5] 6.58 µM | [6] 4.23 µM | [7] 32.1 µM | [9] 47.1 µM | [10] 44.5 µM | [19] 97.5 µM | [15] 3.7 µM

OCCC(F)(F)C(F)(F)C(F)(F)C(F)(F)C(F)(F)C(F)(F)C(F)(F)C(F)(F)F
active: [1] 34.8 µM | [2] 29.7 µM | [4] 21.8 µM | [6] 26.8 µM | [8] 29.2 µM | [9] 29.5 µM | [10] 102 µM | [11] 26.3 µM and 124 µM | [13] 40.1 µM | [15] 39.1 µM
inactive: [3] | [5] | [7] | [19] | [12] | [13] | [14] | [15] | [16] | [17]

CCCCCCCCCCCCCCCS(=O)(=O)Oc1ccccc1
inactive: all assays above

O=C(O)Cc1cc(I)c(Oc2cc(I)c(O)c(I)c2)c(I)c1
active: [11] 18.3 µM | [12] 29.1 µM and 17.8 µM | [13] 14.9 µM | [14] 89.3 µM | [15] 16.5 µM and 122 µM | [16] 121 µM | [17] 51 µM | [18] 41.1 µM and 32.5 µM
inactive: [1] | [2] | [3] | [4] | [5] | [6] | [7] | [8] | [9] | [19] | [11] | [13] | [14] | [16] | [17]

O=[N+]([O-])c1ccc(O)cc1
not listed: [19]
inactive: all other assays above

CC(C)(C)c1ccc(O)c(C(C)(C)C)c1
active: [1] 66 µM | [2] 36.5 µM | [6] 42.8 µM | [7] 56.6 µM | [8] 48.3 µM | [9] 20.3 µM | [15] 15.9 µM
not listed: [10]
inactive: all other assays above

CC1=C(/C=C/C(C)=C/C=C/C(C)=C/C(=O)O)C(C)(C)CCC1
active: [1] 62 µM | [6] 86.8 µM | [10] 79.9 µM | [11] 52.4 µM and 3.28 µM | [12] 6.62 µM and 193 nM | [13] 0.763 µM | [15] 42 µM
inactive: [2] | [3] | [4] | [5] | [7] | [8] | [9] | [19] | [13] | [14] | [15] | [16] | [17]

CCN(CC)CCNc1ccc(CNC=O)c2sc3ccc(OC)cc3c(=O)c12
active: [1] 7.4 µM | [4] 5 µM | [6] 5.94 µM | [11] 0.53 µM | [12] 879 nM | [15] 0.216 µM | [16] 0.496 µM | [17] 0.505 µM | [18] 457 nM
not listed: [19]
inactive: all other assays above

CCCCOCCO
not listed: [19]
inactive: all other assays above

CCCOC(=O)c1ccc(O)cc1
active: [11] 171 µM | [13] 26.1 µM | [15] 48.2 µM | [17] 79.3 µM | [18] 25200 nM
inactive: [1] | [2] | [3] | [4] | [5] | [6] | [7] | [8] | [9] | [19] | [11] | [12] | [13] | [14] | [15] | [16] | [17] | [18]

OCCC(F)(F)C(F)(F)C(F)(F)C(F)(F)C(F)(F)C(F)(F)F
active: [11] 154 µM | [12] 146000 nM | [13] 182 µM | [15] 77.3 µM
inactive: [1] | [2] | [3] | [4] | [5] | [6] | [7] | [8] | [9] | [19] | [11] | [12] | [13] | [14] | [15] | [16] | [17] | [18]

From PubChem BioAssay (EPA / NIEHS)
